High-throughput results from PubChem.
MCF10A rerep: induces DNA re-replication in MCF 10a normal breast cells; AID 624296; hit rate 2.9% among 350,000; MCF 10A DNA re-replication, Hoechst nuclear intensity, 48 h; Potency, µM (top dose mostly 46.1 µM), for inactives: at the highest dose activity, positive = re-replication, most hits filed as activators; note: % of control where 0% means no effect; nearly all actives have a fitted effect of over 50% in size
KB-3-1 cytotox: kills parental KB-3-1 adenocarcinoma cells; KB-3-1 viability, CellTiter-Glo ATP luminescence, 72 h; Potency, µM (doses to about 46.1 µM), hits mostly cytotoxic; hit rate 1.4% among 400,000; AID 1347075; note: % is set by controls: 0 for no effect and ±100 for the full control effect; nearly all actives have a fitted effect of over 60% in size
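Cytotoxicity measured as CellTiter-Glo luminescence after 72 h at 37 C. Compound titrations were pinned onto drug-naive KB-3-1 parental adenocarcinoma cells grown in DMEM with 10% FBS, and normalized data fitted to concentration-response curves.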
PINK1 expr mod: changes PINK1 expression; Potency, µM (series often up to 76.6 µM), inactives show top-dose activation (PINK1 increase), actives largely listed as activators; PINK1 immunofluorescence, high-content cytometry, 24 h; hit rate 0.2% among 410,000; active = well fitted activation curve with a large enough effect; inconclusive = small, poorly fitted or top-dose-only effect; cell line not stated here; note: % of control where 0% means no effect; nearly all actives have a fitted effect of over 65% in size
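PINK1 protein, normally rapidly degraded, was detected by immunofluorescence after 24 hour compound treatment of a stable cell line. Titration data (5 concentrations) came from laser-scanning cytometry, with CCCP-treated wells as controls.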
12-LOX inh: inhibitors of human 12S-lipoxygenase ALOX12. P18054. purified 12hLO, xylenol orange hydroperoxide absorbance. Potency, µM (highest dose often 108 µM), inactives show top-dose activity change, negative = inhibition, usual class: inhibitors. hit rate 1.1% among 580,000. AID 1671190; note: % is set by controls: 0 for no effect and ±100 for the full control effect
Target sequence (P18054 whole entry, looked up): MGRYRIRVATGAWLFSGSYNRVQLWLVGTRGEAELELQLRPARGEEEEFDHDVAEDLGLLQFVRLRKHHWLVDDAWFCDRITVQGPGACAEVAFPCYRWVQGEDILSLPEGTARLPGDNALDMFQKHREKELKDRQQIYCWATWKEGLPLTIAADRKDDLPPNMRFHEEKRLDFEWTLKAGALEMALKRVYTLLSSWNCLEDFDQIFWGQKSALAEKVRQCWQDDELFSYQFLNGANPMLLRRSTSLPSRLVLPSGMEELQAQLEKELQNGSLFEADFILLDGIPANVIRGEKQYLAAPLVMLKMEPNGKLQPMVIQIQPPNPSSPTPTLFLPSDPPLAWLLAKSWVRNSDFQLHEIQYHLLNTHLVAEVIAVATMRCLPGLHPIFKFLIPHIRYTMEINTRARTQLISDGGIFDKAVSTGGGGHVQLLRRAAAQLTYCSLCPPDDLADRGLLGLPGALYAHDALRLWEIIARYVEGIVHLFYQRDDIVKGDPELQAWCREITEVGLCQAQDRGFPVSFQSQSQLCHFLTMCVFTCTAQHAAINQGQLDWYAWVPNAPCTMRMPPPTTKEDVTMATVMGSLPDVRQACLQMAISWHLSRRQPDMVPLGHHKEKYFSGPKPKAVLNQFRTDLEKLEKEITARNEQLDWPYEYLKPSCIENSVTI
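Purified human 12hLO (150 nM final) in 25 mM Hepes, 0.01% Triton X-100, pH 7.0 was preincubated 15 min at room temperature with compound. Then 40 uM arachidonic acid was added, 30 min. Hydroperoxide was read by Fe-XO absorbance ratio 573/405 nm.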
KB-V1 cytotox: KB-V1 MDR subline cytotoxicity; KB-V1 MDR cells viability, CellTiter-Glo, 72 h; Potency, µM (series often up to 46.1 µM), actives largely listed as cytotoxic; hit rate 3.4% among 400,000; AID 1347076; note: % is set by controls: 0 for no effect and ±100 for the full control effect; nearly all actives have a fitted effect of over 60% in size
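Cells of the MDR subline KB-V1 are plated, dosed with compound at multiple concentrations, and incubated 72 h at 37 degrees C; CellTiter-Glo is then added and luminescence read after 10 min.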
SW480 rereplic: DNA re-replication induction in SW480 cells; Potency, µM (titrated, usually from 46.1 µM), inactives show at the top dose re-replication activation, actives largely listed as activators; SW480 DNA re-replication, Hoechst DNA content imaging, 48 h; hit rate 1.8% among 340,000; AID 624297; note: % of control where 0% means no effect; nearly all actives have a fitted effect of over 55% in size
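Quantitative HTS format with DMSO vehicle controls; 48 hr drug incubation at 37 C, then 40 min Hoechst staining and scanning imager measurement at 405 nm excitation.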
Numbers without * were called inactive; i = inactive; ? = inconclusive; · = not tested or not shown; [ ] = another dose, or the depositor's remark. A selection: hits, their analogues and other compounds. The true share with any hit is near 5.8%. Unless noted, calls come from the whole dose curve; as a rule, active = well fitted curve in the direction sought with a large enough effect; inconclusive = small, poorly fitted or top-dose-only effect, or another doubt; inactive = no such curve, though single readings can be large; an effect the other way counts as inactive or inconclusive. Potency is the fitted concentration of half-maximal effect.

SMILES | MCF10A rerep | KB-3-1 cytotox | PINK1 expr mod | 12-LOX inh | KB-V1 cytotox | SW480 rereplic
Cc1ccc(NC(=S)NC(=O)c2ccc(-c3ccc(Cl)cc3)o2)c(O)c1 | ? | ? | 3.3% | ? | ? | 7.4%
CCOC(=O)c1ccc(/C=C2/C=C(c3ccccc3)N(c3ccc(Cl)c(C(=O)O)c3)C2=O)cc1 | 20.6µM* | ? | -3.7% | 44.7µM* | i | 9.9%
CCCOc1ccc(C(=O)NCC(c2cccs2)N(C)C)cc1OC (stereo unspecified) | 35.0% | i | 2.8% | -19.7% | i | 4.7%
O=C(Nc1cccn(Cc2cccc(F)c2)c1=O)NC1CCCCC1 | -0.6% | i | 0.8% | -6.0% | i | 17.1%
CC(C)C(=O)N1CCN(c2ccccc2NC(=O)COc2ccccc2)CC1 | 9.5% | i | -0.7% | 0.7% | ? | 3.0%
COc1ccc(/C(C)=N/OCC(=O)Nc2nc3ccccc3s2)cc1OC | ? | ? | 7.1% | ? | 14.6µM* | -115.1%
C[C@H](NC(=O)c1nc[nH]c1C(=O)NC(c1ccccc1)c1ccccc1)C(=O)OC(C)(C)C | 22.7% | ? | -1.9% | -3.1% | 8.2µM* | -13.7%
CCOC(=O)c1cc2c(nc1C)-c1cc(Cl)cc(Cl)c1OC2O (stereo unspecified) | 18.4µM* | i | 4.7% | -8.6% | i | ?
CC(=O)NC(NC(C)=O)C(=O)c1ccccc1 | · | · | · | 11.0% | · | ·
O=C(Cc1ccccc1O)N1CCCC(CCc2c(F)cccc2F)C1 (stereo unspecified) | · | · | · | -17.7% | · | ·
COC(=O)c1ccc2nc(C[C@@H]3C[C@@H](C(C)C)[C@H](CNC4CCCCC4)C=C3C)[nH]c2c1 | · | · | · | -15.1% | · | ·
COCCNC(=O)c1c(N)n(/N=C/c2cccs2)c2nc3ccccc3nc12 | ? | i | 0.9% | 145.0%[57.4 µM] | i | 5.8µM*
Cn1c(C(=O)N2CCCC(C(=O)NCCCc3ccccc3)C2)cc2sccc21 (stereo unspecified) | -5.8% | i | 3.8%[38.3 µM] | 7.8% | 20.6µM* | -1.6%
Cc1cc(NC(=O)CCCC(=O)N(c2ccccc2)C(C(=O)NC2CCCCC2)c2cccs2)no1 (stereo unspecified) | -0.5% | i | 15.4% | -5.5% | 2.06µM* | 1.8%
Cc1ccc(S(=O)(=O)/N=C2/NC(=O)/C(=C/c3ccccc3)S2)cc1 | ? | i | 0.2% | 12.6µM* | i | 3.6%
Cc1ccccc1C(=O)NCc1coc(-c2cccs2)n1 | · | · | · | 6.4% | · | ·
CN(CCc1ccccn1)C(=O)CCc1ccc2c(c1)CN(S(C)(=O)=O)CCO2 | · | · | · | 25.4% | · | ·
CC(C)(C)c1ccc(C(=O)O)s1 | · | · | · | 2.6% | · | ·
COc1cccc(-c2noc(CCC(=O)NC3CCCC3)n2)c1 | 8.7% | i | -1.0% | -3.1% | i | -17.2%
Cc1nn(C)c2sc(C(=O)NCCc3ccc(C(=O)O)cc3)cc12 | · | · | · | -23.8% | · | ·
O=C(NCc1ccccc1)C1C(c2ccc3c(c2)OCO3)=Nc2ccccc2N1C(=O)c1ccco1 (stereo unspecified) | · | 7.31µM* | · | -45.7% | ? | ·
C[C@H](NC(=O)c1nc[nH]c1C(=O)N[C@H](C)c1ccccc1)C(=O)OC(C)(C)C | 18.1% | i | 9.9% | -6.5% | ? | -6.2%
CC(=O)Nc1cccc(NC(=O)c2nccnc2-c2nc3ccccc3s2)c1 | · | · | · | 1.3% | · | ·
COc1ccc2c(c1)O/C(=C\c1ccc(C(C)(C)C)cc1)C2=O | · | · | · | -4.2% | · | ·
COC(=O)c1cc(-c2ccc(Br)cc2)c2c(=O)[nH]c(=O)n(C)c2n1 | -0.7% | i | 4.2% | 17.0% | i | 0.2%
SMILES | MCF10A rerep | KB-3-1 cytotox | PINK1 expr mod | 12-LOX inh | KB-V1 cytotox | SW480 rereplic
COc1cc(C(=O)N(c2cc(C)cc(C)c2)C2C=CS(=O)(=O)C2)cc(OC)c1OC (stereo unspecified) | · | · | · | 25.7% | · | ·
CNC(=O)/C=C/c1ccc([N+](=O)[O-])cc1 | · | · | · | 4.3% | · | ·
NC(=S)NCc1cccnc1 | 10.6% | i | 2.3% | -22.7% | i | -6.7%
CCOC(=O)c1cc([N+](=O)[O-])sc1NC(=O)c1ccc(S(=O)(=O)N2CC3(C)CC2CC(C)(C)C3)cc1 (stereo unspecified) | ? | 4.61µM* | 2.51µM* | 3.2% | ? | ?
O=[N+]([O-])c1ccc(-c2cn3ccccc3n2)cc1 | -0.5% | i | 6.1% | 372.4% | ? | -9.7%
COCCn1cnc2c1c(=O)n(Cc1ccccc1)c(=O)n2CC(C)C | · | · | · | -0.9% | · | ·
O=c1cnnc(N/N=C/c2ccc3c(c2)OCO3)[nH]1 | -2.2% | ? | 0.8% | 0.7% | 7.31µM* | 2.7%
O=[N+]([O-])c1ccc(Oc2cccc3cccnc23)cc1 | · | · | · | 20.0% | · | ·
C[C@H](NC(=O)c1nc[nH]c1C(=O)NCCCCCNC(=O)OC(C)(C)C)C(=O)OC(C)(C)C | 9.7% | i | 2.7% | -11.0% | 23.1µM* | -6.7%
COc1ccc(S(=O)(=O)Nc2cc(Cl)ccc2OC)cc1 | 3.26µM* | 3.66µM* | 13.1% | -1.0% | 5.8µM* | 2.91µM*
CCCOc1ccccc1C1CC(=O)Nc2cc3c(cc21)OCCO3 (stereo unspecified) | ? | 1.3µM* | 1.9% | · | 2.59µM* | ?
O=[N+]([O-])c1ccc(N/N=C/c2cccc(O)c2O)cc1 | 23.1µM* | ? | 5.5% | ? | i | ?
COC(=O)c1ccccc1NC(=O)COC(=O)c1ccc(C)c(NC(=O)c2ccco2)c1 | 25.5% | i | 7.8%[38.3 µM] | -13.9% | 3.66µM* | ?
O=C(Nc1ccccn1)c1ccc(CN(c2ccccc2)S(=O)(=O)c2ccccc2)cc1 | ? | i | 0.6% | 13.2% | i | 10.7%
CCc1nnc(NC(=O)CSc2nc3c(c(=O)n2C)SC(C)C3)s1 (stereo unspecified) | -14.5% | i | -1.0% | 5.8%[57.4 µM] | i | -7.2%
Cn1c(=O)c2c(nc(N3CCCCC3)n2CC(O)CO)n(C)c1=O (stereo unspecified) | · | · | · | 7.3% | · | ·
COc1ccc(-c2nc3cc(NC(=O)CC(C)C)ccc3o2)cc1 | · | · | · | 7.7% | · | ·
COc1ccc(CN2C(=O)[C@@H]3Cc4c([nH]c5ccccc45)C(C)(C)N3C2=O)cc1 | 13.9% | 18.4µM* | 10.4% | 0.1% | ? | -5.9%
COc1ccc(C2C(C#N)=C(N)SC(N)=C2C#N)cc1OC | 2.2% | i | 3.5% | ? | i | 1.4%
O=C(CSc1nc2ccccc2n1S(=O)(=O)c1cccc([N+](=O)[O-])c1)NCCc1ccccc1 | 14.5% | ? | 12.5% | 17.4% | 3.66µM* | -1.8%
COc1cc(CN(C(=O)c2ccco2)c2ccc(C)cc2)ccc1O | -4.9% | i | -0.8%[38.3 µM] | -1.3% | 13µM* | -1.2%
COc1ccc([C@H]2CN(c3ccc(OC)cc3)C(=O)[C@@H]2CC(=O)Nc2ccc(Br)cc2)cc1 | · | ? | 0.1% | -1.9% | 16.4µM* | ·
CC(C)(C)c1ccc(CC(=O)N2CCC2(C)C(=O)Nc2cnc3ccccc3c2)cc1 (stereo unspecified) | · | ? | 5.8% | -15.1% | 16.4µM* | ·
